This is an account of results in PubChem BioAssay (NCATS).

Assay [1] can be described thus: Quantitative High-Throughput drug screen in 47 multiple myeloma cell lines against the NCATS MIPE library collection: KMM1_JCRB cell viability assay (AID 1918960). Note: nearly all actives have a fitted effect of over 30% in size. Note: potency is the fitted concentration of half-maximal effect. The method, boiled down:
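Luminescence from CellTiter-Glo, taken after 5 min at room temperature, reports cellular ATP as viability. Cells (500 per well) had been treated 48 h at 37 °C with MIPE 4.0 compounds, scaled between DMSO and medium-only controls.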

Assay [2] can be described thus: Quantitative High-Throughput drug screen in 47 multiple myeloma cell lines against the NCATS MIPE library collection: JIM3_ECACC cell viability assay (AID 1918963; note: nearly all actives have a fitted effect of over 35% in size; note: potency is the fitted concentration of half-maximal effect). The method, boiled down:
(§1)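 CellTiter-Glo luminescence (ATP) after 48 h compound exposure, 37C/5% CO2; 500 cells/well; MIPE 4.0 approved/investigational drugs pinned in; DMSO = 100%, media only = 0% viability.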

A short description of assay [3]: Quantitative High-Throughput drug screen in 47 multiple myeloma cell lines against the NCATS MIPE library collection: INA6_PLB cell viability assay (AID 1918965; note: nearly all actives have a fitted effect of over 55% in size; note: potency is the fitted concentration of half-maximal effect). The method, boiled down: (§2)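 Myeloma cells (500 per well) were exposed to MIPE 4.0 compounds by pin transfer and incubated 48 hours at 37C, 5% CO2. Viability was read as ATP by CellTiter-Glo luminescence, normalised to DMSO (100%) and media-only (0%) wells.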

A short description of assay [4]: Quantitative High-Throughput drug screen in 47 multiple myeloma cell lines against the NCATS MIPE library collection: JJN3_DSMZ cell viability assay (AID 1918966; note: nearly all actives have a fitted effect of over 50% in size; note: potency is the fitted concentration of half-maximal effect). A digest of the protocol: as §2
Assay [5] in a line: Quantitative High-Throughput drug screen in 47 multiple myeloma cell lines against the NCATS MIPE library collection: H1112_PLB cell viability assay (AID 1918967; note: nearly all actives have a fitted effect of over 30% in size; note: potency is the fitted concentration of half-maximal effect). A digest of the protocol:
as §2

Assay [6] can be described thus: Quantitative High-Throughput drug screen in 47 multiple myeloma cell lines against the NCATS MIPE library collection: KMS20_JCRB cell viability assay (AID 1918973). Note: nearly all actives have a fitted effect of over 45% in size. Note: potency is the fitted concentration of half-maximal effect. The method, boiled down: as §2
Assay [7] can be described thus: Quantitative High-Throughput drug screen in 47 multiple myeloma cell lines against the NCATS MIPE library collection: MOLP8_DSMZ cell viability assay (AID 1918977). Note: nearly all actives have a fitted effect of over 45% in size. Note: potency is the fitted concentration of half-maximal effect. The method, boiled down:
(§3)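 Myeloma cells (500/well) treated with MIPE 4.0 compounds for 48 h at 37 °C, 5% CO2. Viability read as ATP via CellTiter-Glo luminescence after 5 min at RT; DMSO-only wells = 100%, media-only = 0% viability.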

Assay [8] is described as follows: Quantitative High-Throughput drug screen in 47 multiple myeloma cell lines against the NCATS MIPE library collection: NCIH929_DSMZ cell viability assay (AID 1918978). Note: nearly all actives have a fitted effect of over 35% in size. Note: potency is the fitted concentration of half-maximal effect. The method, boiled down:
as §3

Assay [9] can be described thus: Quantitative High-Throughput drug screen in 47 multiple myeloma cell lines against the NCATS MIPE library collection: OCIMY1_PLB cell viability assay (AID 1918979). Note: nearly all actives have a fitted effect of over 35% in size. Note: potency is the fitted concentration of half-maximal effect. The method, boiled down: as §3
A short description of assay [10]: Quantitative High-Throughput drug screen in 47 multiple myeloma cell lines against the NCATS MIPE library collection: Karpas620_DSMZ cell viability assay (AID 1918959). Note: nearly all actives have a fitted effect of over 30% in size. The method, boiled down: as §1
The nature of assay [11]: Quantitative High-Throughput drug screen in 47 multiple myeloma cell lines against the NCATS MIPE library collection: Karpas25_ECACC cell viability assay (AID 1918968; note: nearly all actives have a fitted effect of over 35% in size; note: potency is the fitted concentration of half-maximal effect). The method, boiled down:
as §2

Assay [12] can be described thus: Quantitative High-Throughput drug screen in 47 multiple myeloma cell lines against the NCATS MIPE library collection: KMS12BM_JCRB cell viability assay (AID 1918971). Note: nearly all actives have a fitted effect of over 35% in size. Note: potency is the fitted concentration of half-maximal effect. The method, boiled down:
(§4)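 Approved and investigational drugs from MIPE 4.0 were added by pin tool to 500 cells per well. After 48 hours at 37C, ATP-based CellTiter-Glo luminescence indicated remaining viability.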

A short description of assay [13]: Quantitative High-Throughput drug screen in 47 multiple myeloma cell lines against the NCATS MIPE library collection: KMS12PE_JCRB cell viability assay (AID 1918972). Note: nearly all actives have a fitted effect of over 30% in size. Note: potency is the fitted concentration of half-maximal effect. The method, boiled down:
as §2

Assay [14] can be described thus: Quantitative High-Throughput drug screen in 47 multiple myeloma cell lines against the NCATS MIPE library collection: KMS26_JCRB cell viability assay (AID 1918975). Note: nearly all actives have a fitted effect of over 45% in size. Note: potency is the fitted concentration of half-maximal effect. A digest of the protocol: as §4
A short description of assay [15]: Quantitative High-Throughput drug screen in 47 multiple myeloma cell lines against the NCATS MIPE library collection: MMM1_PLB cell viability assay (AID 1918976). Note: nearly all actives have a fitted effect of over 35% in size. Note: potency is the fitted concentration of half-maximal effect. The method, boiled down: as §3
The nature of assay [16]: Quantitative High-Throughput drug screen in 47 multiple myeloma cell lines against the NCATS MIPE library collection: KHM11_PLB cell viability assay (AID 1918962). Note: nearly all actives have a fitted effect of over 35% in size. Note: potency is the fitted concentration of half-maximal effect. A digest of the protocol: as §1
The nature of assay [17]: Quantitative High-Throughput drug screen in 47 multiple myeloma cell lines against the NCATS MIPE library collection: KMS27_JCRB cell viability assay (AID 1918970). Note: nearly all actives have a fitted effect of over 30% in size. Note: potency is the fitted concentration of half-maximal effect. The settings on record: KMS27 myeloma cells, CellTiter-Glo ATP viability, 48 h; viability (% of DMSO): at 45.8 µM (top of the series). A digest of the protocol:
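ATP-based viability (CellTiter-Glo luminescence) is measured in cells treated 48 h with approved and investigational drugs at 37 °C. Controls are DMSO-only wells for full viability and media-only wells for none.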

A short description of assay [18]: Quantitative High-Throughput drug screen in 47 multiple myeloma cell lines against the NCATS MIPE library collection: JIM1_ECACC cell viability assay (AID 1918964; note: potency is the fitted concentration of half-maximal effect). A digest of the protocol:
as §2

Assay [19] is described as follows: Quantitative High-Throughput drug screen in 47 multiple myeloma cell lines against the NCATS MIPE library collection: Karpas417_ECACC cell viability assay (AID 1918961). Note: potency is the fitted concentration of half-maximal effect. The note with it: Karpas417 myeloma viability, CellTiter-Glo ATP luminescence, 48 h; viability (% of DMSO): at 45.8 µM (top of the series). A digest of the protocol: as §2
The nature of assay [20]: Quantitative High-Throughput drug screen in 47 multiple myeloma cell lines against the NCATS MIPE library collection: KMS21BM_JCRB cell viability assay (AID 1918974). Note: potency is the fitted concentration of half-maximal effect. The note with it: ATP luminescence, 48 h; viability: at 45.8 µM (top of the series). A digest of the protocol: as §2

Records with an inconclusive call do not appear. Active and inactive are the calls of the source. Calls come from the whole dose curve; as a rule, active = well fitted curve in the direction sought with a large enough effect; inconclusive = small, poorly fitted or top-dose-only effect, or another doubt; inactive = no such curve, though single readings can be large; an effect the other way counts as inactive or inconclusive.

For the compound `C[C@]12CCC(=O)C=C1[C@@H]1CC1[C@H]1[C@H]3[C@@H]4C[C@H]4[C@@]4(CCC(=O)O4)[C@@]3(C)CC[C@H]12` (some centres undefined), the Potency in assay [1] and in [3] was 20900 nM (active) each time. Also, the Potency result in assay [2], in assay [4], in assay [5], in assay [6], in [7] and in assay [8] was “inactive” in each case. In addition, the Potency entry in assay [9] is “inactive”.
`CC(=O)OCC(=O)[C@@]12N=C(C)O[C@H]1C[C@H]1[C@@H]3CCC4=CC(=O)C=C[C@]4(C)[C@@H]3[C@@H](O)C[C@@]12C`: the Potency result in assay [10], in assay [12], in assay [13], in assay [14] and in assay [15] was “inactive” in each case. In addition, the Potency in [3] was 11800 nM (active); in assay [11] it was 5260 nM (active); in assay [7] it was 16600 nM (active).
Consider `N#CC(=C(O)c1ccc(Cl)cc1Cl)c1nc2cc(Cl)ccc2c(=O)[nH]1`, for which the Potency entry in [1], in assay [16], in [2], in assay [3], in assay [17] and in assay [12] was “inactive” each time. In addition, the Potency result in assay [13], in assay [15], in assay [7] and in assay [8] was “inactive” each time.
Consider `CC(=O)C1=C(O)C=C2Oc3c(C(C)=O)c(O)c(C)c(O)c3C2(C)C1=O` (centres undefined), for which the Potency entry in assay [1], in assay [16], in assay [2], in [3], in assay [5] and in [12] was “inactive” each time. For the same compound, the Potency entry in [8] and in [9] was “inactive” each time.
As for `O=C(O)CCCCC(CCSCc1ccccc1)SCc1ccccc1` (centres undefined), the values for the Potency in assay [1], in assay [17] and in [13] were 13200 nM (active), 13200 nM (active) and 16600 nM (active), respectively. Further, the Potency entry in assay [16], in [2], in [12], in assay [14], in assay [7] and in assay [8] was “inactive” each time. In addition, in [9], the Potency result is “inactive”.
With `CC(=O)O[C@@]12CO[C@H]1C[C@H](O)[C@@]1(C)C(=O)[C@H](O)C3=C(C)[C@@H](OC(=O)C(O)[C@@H](NC(=O)OC(C)(C)C)c4ccccc4)C[C@@](O)([C@@H](OC(=O)c4ccccc4)[C@@H]21)C3(C)C` (some centres undefined), the Potency result in [1], in [16], in assay [2], in [18], in [4] and in assay [5] was “inactive” in each case. Also, the Potency result in [11], in assay [17], in assay [12], in assay [7] and in [8] was “inactive” throughout.
Consider `COc1cc(N2CCC(C(N)=O)CC2)ccc1Nc1nc(N)c(Cl)c(Nc2ccccc2S(=O)(=O)C(C)C)n1`, for which the Potency in assay [2] is 166 nM (active); in assay [18], 46.9 nM (active); in assay [3], 7430 nM (active); in [4], 105 nM (active); in assay [5], 148 nM (active); in assay [11] it was 235 nM (active). Moreover, the Potency was 264 nM (active) in [17]; 2640 nM (active) in assay [12]; 1 nM (active) in assay [6]; 1870 nM (active) in assay [14]; 209 nM (active) in assay [15]; 93.5 nM (active) in [8].
Regarding `C[C@@H](Cc1cc2c(c(C(N)=O)c1)N(CCCO)CC2)NCCOc1ccccc1OCC(F)(F)F`, the Potency result in assay [16], in [2], in assay [18], in assay [4], in assay [5] and in [7] was “inactive” in each case. For the same compound, the Potency result in assay [8] was “inactive”.
Turning to `CCN1CCN(C(=O)N[C@H](C(=O)N[C@@H]2C(=O)N3C(C(=O)O)=C(CSc4nnnn4C)CS[C@@H]23)c2ccc(O)cc2)C(=O)C1=O`, the Potency entry in assay [16], in assay [2], in [5], in assay [11], in assay [13] and in assay [6] was “inactive” each time. The Potency result in [14], in assay [8] and in assay [9] was “inactive” in each case.
On to `CC(O)(C#Cc1ccc2c(c1)N(c1nc(N)ncc1Cl)CC2)c1nccs1` (centres undefined), for which the Potency is 4690 nM (active) in assay [19]; 8330 nM (active) in assay [3]; 1180 nM (active) in assay [5]; 3720 nM (active) in assay [11]; 20900 nM (active) in assay [17]; 13200 nM (active) in assay [13]. The Potency was 2640 nM (active) in assay [6], 332 nM (active) in assay [20], 1180 nM (active) in assay [8] and 14800 nM (active) in assay [9].
In the case of `CCC(C(=O)O)C1CCC(C)C(C(C)C(O)C(C)C(=O)C(CC)C2OC3(C=CC(O)[C@@]4(CC[C@](C)(C5CC[C@@](O)(CC)C(C)O5)O4)O3)C(C)CC2C)O1` (some centres undefined), the Potency is 14800 nM (active) in [16]; 1480 nM (active) in [2]; 332 nM (active) in [18]; 1660 nM (active) in assay [3]; 1050 nM (active) in [4]; 8330 nM (active) in [5]. Moreover, the Potency in assay [11] is 7430 nM (active); in [17], 743 nM (active); in [12] it was 148 nM (active); in [13] it was 743 nM (active); in assay [14] it was 526 nM (active); in [15] it was 6620 nM (active). The Potency in assay [7] is 743 nM (active); in [8], 10500 nM (active); in [9], 5260 nM (active).
